# Test results published in PubChem BioAssay (NCI).
# About 83,000 compounds went through this panel and 20% of them were active in at least one assay; those are over-represented in the sample as a whole.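 Activity criterion: percent growth below 10, measured after cells in 96-well plates were exposed to a single compound concentration for 48 hours.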 Unmarked numbers belong to inactive results. Calls of active or inactive are those of the source.
# Tested on: T-47D breast
# Test: NCI-60 one-dose screen, 48 h (100 = growth as untreated, 0 = no growth, -100 = all killed)
# Details: 10 µM unless noted
# Protocol: Growth inhibition of the T-47D human tumor cell line is measured as a screen for anti-cancer activity. Cells are grown in 96 well plates and exposed to the test compound for 48 hours. Compounds are tested at a single concentration, which is 10^-5 M for most compounds. The reported endpoint is percent growth (GI% or GIPRCNT), where numbers from 0 - 100% represent growth inhibition, and numbers from -100% - 0 represent cell death. For example, a value of 40 represents 60% growth inhibition. A value of 0 means no net growth occurred over the course of the experiment. A value of -40 indicates 40% of cells at the beginning of the experiment died by the end of the experiment. A value of -100 means all cells are dead at the end of the experiment.
# NCI-60 Human Tumor Cell Lines Screen was performed using the standard one-dose NCI protocol, which is described in more detail at https://dtp.cancer.gov/discovery_development/nci-60/default.htm.
# Compounds with GIPRCNT values below 10 were considered active. Activity score was based on GIPRCNT using the following formula: […]
# Score is 0 for GIPRCNT values of 100 or above, 50 for GIPRCNT values of 0, and 100 for GIPRCNT values of -100.
row,Compound,growth
1,Cc1cnc(C(=O)Nc2nc3ccc(S(=O)(=O)Nc4ccc(C(C)(C)C)cc4)cc3[nH]2)cn1,27.1%
2,COc1ccc(-c2cnc3c(-c4cccc5cnccc45)cnn3c2)cc1,22.8%
3,Oc1ccc(OCCOc2ccc(O)cc2)cc1,72.5%
4,CCOc1cccc(-c2nc(N)nc(Nc3ccccc3SSc3ccccc3Nc3nc(N)nc(-c4cccc(OCC)c4)n3)n2)c1,44.5%
5,N#CC1C(C#N)C(C(=O)c2ccc(Br)cc2)N2c3ccccc3C=CC12 (stereo not given),49.3%
6,Cc1cc2c(C(=O)NCC#N)cccc2n1-c1nc2c(c(NCc3ccccc3)n1)CCCC2,-16.6% (active)
7,C=C1C(=O)O[C@H]2[C@H]1CC/C(COC(=O)NCc1c[nH]c3ccc(Cl)cc13)=C\CC[C@@]1(C)O[C@@H]21,-76.2% (active)
8,CC(C)(C)c1cc(C=O)cc(C(C)(C)C)c1O,110%
9,ClC1=C(Br)C(Br)(Br)C(=C(Br)Br)C1(Br)Br,73.6%
10,COc1ccc(C(=O)c2cc(OC)c(OC)c(OC)c2)cc1O,54.7%
11,NC1[C@H](c2c[nH]c3ccccc23)c2c([nH]c3ccccc23)[C@H]1c1c[nH]c2ccccc12 (stereo not given in full),94.9%
12,CC(C)(C)CC(C)(C)n1nnnc1C(NC12CC3CC(CC(C3)C1)C2)c1ccccc1 (stereo not given),73.5%
13,O=c1c2c(c(=O)n1O)c1c3ccc[nH]c3nc1c1nc3[nH]cccc3c12,60.7%
14,COc1ccc(/C=C2\Oc3cc(OCCCCCN4CCCCC4)ccc3C2=O)cc1OC,72.4%
15,O=C(Nc1ccc(F)cc1)Nc1ccc(NC(=O)c2cc(Cl)nc3ccccc23)cc1,42.9%
16,COc1cc(/C=C\C(=O)O)ccc1OCc1ccccc1,82.1%
17,COc1ccc(-c2cnc3c(-c4cccc5ncccc45)cnn3c2)cc1,45.7%
18,O=C(Nc1ccc(-c2ccc3c(c2)NC(=O)/C3=C\c2ccc[nH]2)cc1)NC1CC1,32.1%
19,C=C1C(=O)O[C@H]2[C@H]1CC/C(CNC(=O)C(C)c1ccc(CC(C)C)cc1)=C\CC[C@@]1(C)O[C@@H]21 (stereo not given in full),-46.3% (active)
20,COc1ccc(C(=O)c2cc(C)c(OC)c(C)c2)c(OC)c1NC(C)=O,60.6%

row,Compound,growth
1,CCCCCN1C=C/C(=C\C(=O)n2ccc3ccccc32)c2ccccc21,70%
2,Cc1ccc(NC(C(=O)c2ccccc2)c2ccccc2)cc1 (stereo not given),25.9%
3,N#C/C(=C\c1c(-c2ccccc2)[nH]c2ccccc12)C(=O)c1ccc(Cl)cc1,84.9%
4,Cc1nnc2c(Cc3ccccc3)nc3ccccc3n12,92.4%
5,O=C(O)c1ccc(-c2nn(-c3ccc(C(F)(F)F)cc3)cc2CNc2ccc(Oc3ccccc3)cc2)cc1,65%
6,COc1cc2nc(-c3ccc(Cl)cc3)cc(OCCCN3CCOCC3)c2cc1OC,28.2%
7,O=C1/C=C/[C@@H](O)[C@@H]2C[C@@H](O)C[C@H]2/C=C/CCC[C@H](CCc2ccc3ncccc3c2)O1,0.682% (active)
8,COc1cccc(-c2cc(C(=O)Nc3ccc(/C=C/c4ccc(OC5CCN(C)CC5)cc4)cc3)ccc2OC)c1,53%
9,CC(C)N1C(=O)S/C(=C2/SC(=O)N(C(C)C)C2=O)C1=O,104%
10,CCOC(=O)Oc1c(OC)cc(C(=O)c2ccc(OC)c(OC(=O)CCl)c2OC)cc1OC,36.2%
11,Clc1ccc(-c2ccc(CNCC3CCNCC3)o2)c(-c2ccccc2)c1,-75.2% (active)
12,NC(=NCCCOc1ccc(F)cc1)Nc1ccc(I)cc1,28.2%
13,Cn1nc(CC#N)c2c(=N)n(N)cnc21,105%
14,C[C@H]1[C@H]2[C@H]3CC[C@@H]4[C@@]5(C)CC[C@H](O)C(C)(C)[C@@H]5CC[C@@]4(C)[C@]3(C)CC[C@]23CO[C@]1(C)[C@@H](C(=O)/C=C\c1ccco1)C3,84.8%
15,NC(=NCCCOc1ccc(F)cc1)Nc1ccc(Cl)cc1,18.6%
16,COc1cc2cc(CN3CCN(c4nccc(-c5ccc6ccccc6c5)n4)CC3)c(=O)[nH]c2cc1OC,81.5%
17,COc1ccc(C(C)=O)c(OC)c1,108%
18,O=C(CCN1CCCC1)Nc1ccc2c(NCc3ccccc3)c3ccccc3nc2c1,-5.83% (active)
19,O=C1OC(Cc2ccccc2)C1c1ccccc1 (stereo not given),93.7%
20,CC(C)(C)c1cc(/C=N/NC(=O)c2ccccc2NC(=O)c2cccs2)c(O)c(C(C)(C)C)c1,29.4%
